Experimental data taken from PubChem BioAssay.
Activity calls are given as the source filed them.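 The calls were made as follows: active = at least 20% inhibition of 6-phosphogluconate dehydrogenase activity; inactive = the rest.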

Each compound was assayed against 6-phosphogluconate dehydrogenase, decarboxylating (Homo sapiens) (UniProt P52209) (assay: 6PGD enzyme inhibitors, primary screen, biochemical, human, recombinant enzyme, NADPH absorbance (AID 1159550)). Settings: recombinant 6PGD, NADPH absorbance 341 nm; at 10 µM; active compounds read high.
Chain of 6-phosphogluconate dehydrogenase, decarboxylating (Homo sapiens) (P52209 whole entry, looked up): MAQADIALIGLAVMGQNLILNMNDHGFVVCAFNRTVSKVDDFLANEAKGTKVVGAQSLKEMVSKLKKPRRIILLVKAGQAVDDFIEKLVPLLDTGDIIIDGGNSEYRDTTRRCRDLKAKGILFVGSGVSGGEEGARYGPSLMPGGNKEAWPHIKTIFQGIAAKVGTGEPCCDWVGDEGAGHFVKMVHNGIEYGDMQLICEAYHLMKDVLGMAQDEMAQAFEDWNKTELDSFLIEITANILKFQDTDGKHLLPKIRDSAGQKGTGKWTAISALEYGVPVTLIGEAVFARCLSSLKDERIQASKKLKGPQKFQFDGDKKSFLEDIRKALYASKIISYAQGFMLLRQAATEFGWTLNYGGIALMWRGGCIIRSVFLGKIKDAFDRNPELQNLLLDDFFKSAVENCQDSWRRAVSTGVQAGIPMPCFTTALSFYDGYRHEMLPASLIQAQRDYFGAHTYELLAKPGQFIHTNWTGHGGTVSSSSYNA

inhibition, inactive:
CC(C)CCCC(C)C1CCC2C3C(=O)C=C4C[C@@H](O)CCC4(C)C3CCC12C (some centres undefined) 12.2%, CC(=O)OC1CC2C(C)(C)C(=O)C=CC2(C)C2CCC3(C)C(c4ccoc4)OC(=O)C4OC43C12C (centres undefined) -18.7%, CC(C)CC(NC(=O)C1CCCN1C(=O)C(N)C(C)C)C(=O)O (centres undefined) 14%, O[n+]1ccccc1[S-].O[n+]1ccccc1[S-].[Zn] 12.7%, COC(=O)C[C@H]1C(C)(C)C(=O)[C@@H]2CC3=C4CC(=O)O[C@@H](c5ccoc5)[C@]4(C)CC[C@@H]3C1(C)C2=O -2.15%, CCN1CC2CCC(OC)C34C2C(O)C2(OCOC25CC(OC)C2CC3(O)C5C2OC)C14 (centres undefined) 4.26%, COc1ccccc1-c1cc(=O)c2cccc(OC)c2o1 4.44%, CC(=O)[C@H]1CC[C@H]2[C@@H]3CC(=O)C4=CC(=O)CC[C@]4(C)[C@H]3CC[C@]12C -2.73%, O[C@@H]1[C@@H](O)[C@@H]2OC[C@@H](O2)[C@H]1O -10.4%, O=C1C[C@@H](c2ccccc2)Oc2cc(O)cc(O)c21 17.2%, CC(C)[C@@H](C)/C=C/[C@@H](C)[C@H]1CC[C@H]2C3=CCC4CC(=O)CC[C@]4(C)[C@H]3CC[C@]12C (some centres undefined) 2.32%, Cc1cc(=O)c2c(O)c3c(cc2o1)OCC(C)CC3 (centres undefined) 4.57%, COC(=O)[C@H](O)[C@H]1C(C)(C)C(=O)[C@@H]2C[C@]3(O)[C@@H]4CC(=O)O[C@@H](c5ccoc5)[C@]4(C)CC[C@@H]3[C@@]1(C)C2=O 1.04%, NCCCC(N)CC(=O)NCC1NC(=O)C(CO)NC(=O)C(N)CNC(=O)C(C2CCNC(N)=N2)NC(=O)/C(=C/NC(N)=O)NC1=O (centres undefined) -0.986%
